The structures appear in SMILES notation. About 83,000 compounds went through this panel and 20% of them were active in at least one assay; those are over-represented in the sample as a whole.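 Cell lines were cultured in 96-well plates, exposed to a single compound concentration, and assessed for percent growth 48 hours later.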 A number with no mark means an inactive call. Active and inactive are the calls of the source. Rule for the calls: active = growth percent below 10; inactive = the rest.

Consider eight molecules from PubChem BioAssay (NCI).

Some test systems named below: HCT-15 colon; HT29 colon; SNB-75 CNS; SNB-19 CNS; U251 CNS; PC-3 prostate; SK-MEL-5 melanoma; UACC-62 melanoma; LOX IMVI melanoma; SK-MEL-28 melanoma; SK-MEL-2 melanoma; EKVX NSCLC; SN12C renal; UO-31 renal; TK-10 renal; ACHN renal; CAKI-1 renal; A498 renal; MOLT-4 leukemia.
Common to all, as to test: NCI-60 one-dose screen, 48 h (100 = growth as untreated, 0 = no growth, -100 = all killed)
What all share (settings): 10 µM unless noted

Take `N#CC1=C(N)Oc2c(sc3c(Br)cccc23)C1c1ccccn1` (configuration not stated): the growth was 28.5% with HCT-15 colon; 10.6% in the assay with HT29 colon; 61.2% with SNB-75 CNS; 48.4% in the assay with SNB-19 CNS; 36.5% with U251 CNS; 40.6% with PC-3 prostate. The growth is 40.8% in the assay with SK-MEL-5 melanoma; 18.3% with UACC-62 melanoma; 38.7% in the assay with LOX IMVI melanoma; 65.3% with SK-MEL-28 melanoma; 2.4% (active) with SK-MEL-2 melanoma; 53.4% in the assay on EKVX NSCLC. Moreover, the growth with SN12C renal was 43.9%; in the assay with UO-31 renal it was 46.7%; in the assay on TK-10 renal, 64.6%; in the assay with ACHN renal, 47.3%; in the assay with CAKI-1 renal, 87.4%; in the assay with A498 renal, 37.9%. The growth in the assay with MOLT-4 leukemia was 28.9%.

Consider `Cc1ccc(Cl)cc1N1CCN(C(=O)[C@@H]2C[C@@H]2c2ccc(F)cc2)CC1`, for which the growth in the assay with HCT-15 colon was 85.4%; in the assay with HT29 colon, 72.7%; in the assay with SNB-75 CNS it was 96.2%; with SNB-19 CNS it was 92%; with U251 CNS it was 90%; in the assay with PC-3 prostate, 69.1%. For the same molecule, the growth in the assay on SK-MEL-5 melanoma was 80.7%; with UACC-62 melanoma it was 69.7%; in the assay with LOX IMVI melanoma, 97.6%; with SK-MEL-28 melanoma, 103%; in the assay on SK-MEL-2 melanoma, 91.7%; in the assay on EKVX NSCLC, 88.3%. Further, the growth is 98.9% with SN12C renal; 70.9% in the assay with UO-31 renal; 100% in the assay with TK-10 renal; 93% in the assay with ACHN renal; 69.1% with CAKI-1 renal; 87.2% in the assay with A498 renal. In the assay with MOLT-4 leukemia, the growth is 78.5%.

As for `C/C(=C(\c1ccc(OCCN2CCOCC2)cc1)c1ccc(OC(=O)C2CCCCC2)cc1)c1ccc(Cl)cc1`, the growth in the assay with HCT-15 colon was 97.7%; in the assay with HT29 colon it was 76.3%; in the assay with SNB-75 CNS, 109%; in the assay on SNB-19 CNS it was 100%; with U251 CNS, 99.5%; in the assay with PC-3 prostate it was 68.2%. The growth with SK-MEL-5 melanoma is 91.6%; in the assay on UACC-62 melanoma, 87.9%; in the assay with LOX IMVI melanoma, 102%; in the assay on SK-MEL-28 melanoma, 99.1%; in the assay on SK-MEL-2 melanoma, 92.6%; in the assay with EKVX NSCLC it was 94.1%. Moreover, the growth was 94.7% in the assay with SN12C renal; 81.8% in the assay with UO-31 renal; 96.4% with TK-10 renal; 104% in the assay with ACHN renal; 77.9% in the assay on CAKI-1 renal; 92.6% in the assay on A498 renal. Further, the growth in the assay on MOLT-4 leukemia is 91.1%.

As for `COc1cc(-c2nc3occn3c2-c2ccnc(NCCCNS(=O)(=O)c3ccc(O)cc3)n2)ccc1F`, the growth in the assay on HCT-15 colon is 114%; with HT29 colon it was 66.4%; in the assay with SNB-75 CNS it was 97.6%; in the assay on SNB-19 CNS, 124%; in the assay on U251 CNS, 108%; with PC-3 prostate, 94.6%. In addition, the growth with SK-MEL-5 melanoma is 62.8%; in the assay with UACC-62 melanoma, 21%; in the assay on LOX IMVI melanoma, 55.6%; in the assay with SK-MEL-28 melanoma, 27.7%; in the assay with SK-MEL-2 melanoma it was 28.4%; in the assay with EKVX NSCLC it was 104%. Besides, the growth in the assay with SN12C renal is 95.8%; in the assay on UO-31 renal, 105%; with TK-10 renal it was 133%; in the assay on ACHN renal, 86.3%; with CAKI-1 renal it was 92.6%; in the assay on A498 renal, 104%. Also, the growth in the assay on MOLT-4 leukemia was 101%.

With `CCOC(=O)c1nc2c3ccccc3cnn2c1C(=O)c1ccc(OC)cc1`, the growth in the assay with HCT-15 colon is 96.4%; in the assay with HT29 colon, 98.4%; with SNB-75 CNS it was 88.6%; with SNB-19 CNS it was 90.7%; in the assay on U251 CNS, 89.9%; with PC-3 prostate, 90.9%. Also, the growth is 97.1% in the assay with SK-MEL-5 melanoma; 95.5% with UACC-62 melanoma; 94% in the assay on LOX IMVI melanoma; 120% in the assay with SK-MEL-28 melanoma; 107% in the assay on SK-MEL-2 melanoma; 89.7% in the assay with EKVX NSCLC. The growth in the assay on SN12C renal was 98.5%; with UO-31 renal, 79.4%; in the assay on TK-10 renal, 140%; in the assay with ACHN renal, 100%; in the assay with CAKI-1 renal, 86.9%; in the assay on A498 renal, 79.9%. Besides, the growth in the assay with MOLT-4 leukemia is 88.7%.

In the case of `COc1ccc(/C=C2/C(=O)N=C3N2NC(c2ccccc2)=CN3c2ccccc2)cc1`, the growth is 109% in the assay on HCT-15 colon; 109% in the assay with HT29 colon; 98.1% in the assay with SNB-75 CNS; 97.7% in the assay with SNB-19 CNS; 99.4% in the assay on U251 CNS; 96.1% with PC-3 prostate. For the same molecule, the growth is 97.4% in the assay on SK-MEL-5 melanoma; 94.2% with UACC-62 melanoma; 87.8% in the assay with LOX IMVI melanoma; 108% in the assay on SK-MEL-28 melanoma; 106% in the assay with SK-MEL-2 melanoma; 103% in the assay with EKVX NSCLC. The growth was 96% with SN12C renal; 77.4% in the assay on UO-31 renal; 124% in the assay on TK-10 renal; 96.2% in the assay with ACHN renal; 88.4% in the assay with CAKI-1 renal; 107% in the assay on A498 renal. In addition, in the assay on MOLT-4 leukemia, the growth was 106%.

On to `Cc1ccccc1SSc1ccccc1C`, for which the growth is 17.9% in the assay with HCT-15 colon; 23.6% with HT29 colon; 123% in the assay on SNB-75 CNS; 84.2% in the assay on SNB-19 CNS; 87.6% with U251 CNS; 66.7% in the assay on PC-3 prostate. Further, the growth was 89.6% in the assay with SK-MEL-5 melanoma; 78.8% in the assay on UACC-62 melanoma; 72% in the assay on LOX IMVI melanoma; 121% with SK-MEL-28 melanoma; 24.3% in the assay with SK-MEL-2 melanoma; 114% in the assay on EKVX NSCLC. For the same molecule, the growth was 84.9% in the assay with SN12C renal; 78.4% in the assay with UO-31 renal; 85.5% in the assay with TK-10 renal; 0.0765% (active) in the assay with ACHN renal; 60.5% in the assay with CAKI-1 renal; 96.2% in the assay on A498 renal. Further, the growth in the assay with MOLT-4 leukemia is 83.9%.

Regarding `COC(=O)c1nc(-c2ccccc2)oc1S(=O)(=O)N(C)CCO`, the growth in the assay with HCT-15 colon is 42.5%; with HT29 colon, 35.7%; with SNB-75 CNS, 95.5%; in the assay on SNB-19 CNS it was 92.3%; with U251 CNS it was 82.7%; in the assay on PC-3 prostate, 63.2%. The growth in the assay on SK-MEL-5 melanoma was 96%; in the assay on UACC-62 melanoma, 77.2%; in the assay with LOX IMVI melanoma, 71.6%; in the assay on SK-MEL-28 melanoma, 69.8%; in the assay with SK-MEL-2 melanoma, 82.1%; in the assay with EKVX NSCLC it was 77.5%. Also, the growth was 87.6% in the assay on SN12C renal; 59.2% with UO-31 renal; 43.9% with TK-10 renal; 49.2% in the assay with ACHN renal; 54.7% in the assay on CAKI-1 renal; 112% in the assay with A498 renal. Further, in the assay on MOLT-4 leukemia, the growth is 45.2%.
